# Columns and labels:
# [1] = system: H1975; experiment: area under confluence curve of compound monotherapy; compare to DMSO control AUC of the same experiment (AUC (confluence x time, arbitrary)); conditions: DMSO control AUC in same experiment: 14522
# In short: (§1)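 EGFR-mutant adenocarcinoma lines (RPMI 1640, 10% FBS, 37 °C, 5% CO2) were seeded at 20,000–30,000 cells/well in 48-well plates and next day given test compound alone at one dose (highest with <50% parental inhibition, or 1 uM), refreshed after PBS washes every 3–4 days, then drug-free from DTP stage (10–21 days). IncuCyte confluence was tracked until EGFR-inhibitor-only wells regrew. Area under the confluence curve came from Prism (median of triplicates where run), beside same-experiment vehicle AUC.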
# [2] = system: HCC2279; experiment: as above
# In short: as §1
# [3] = system: HCC2935; experiment: as above
# In short: as §1
# [4] = system: HCC4006; experiment: as above
# In short: as §1
# [5] = system: HCC827; experiment: as above
# In short: as §1
# [6] = system: II-18; experiment: as above
# In short: as §1
# [7] = system: H1975; experiment: area under confluence curve of osimertinib + compound combination regimen (DTP regrowth); compare to osimertinib-only DTP control AUC of the same experiment (AUC (confluence x time, arbitrary)); conditions: DMSO control AUC in same experiment: 20657
# In short: (§2)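 The area under the IncuCyte confluence–time curve, calculated in Prism and taken as the median of triplicates where available, is the value reported. It was measured in EGFR-mutant NSCLC lines that received the EGFR inhibitor either alone, followed by a test compound, or together with a fixed-dose test compound until the persister stage (10–21 days) and then drug-free medium. Medium was refreshed every 3–4 days until the inhibitor-only wells were confluent again.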
# [8] = system: HCC2279; experiment: as above
# In short: as §2
# [9] = system: HCC2935; experiment: as above
# In short: as §2
# [10] = system: HCC4006; experiment: as above
# In short: as §2
# [11] = system: HCC827; experiment: as above
# In short: as §2
# [12] = system: II-18; experiment: as above
# In short: as §2
smiles,measurement,setting,value
COc1cc(CCc2cc(NC(=O)c3ccc(N4CC(C)NC(C)C4)cc3)n[nH]2)cc(OC)c1 (configuration not stated),area under confluence curve,[1]; 1000 nM,17400
same,area under confluence curve,"[2]; 1000 nM, DMSO control AUC in same experiment: 29252",28700
same,area under confluence curve,"[3]; 1000 nM, DMSO control AUC in same experiment: 11459",11000
same,area under confluence curve,"[4]; 1000 nM, DMSO control AUC in same experiment: 16794",15300
same,area under confluence curve,"[5]; 1000 nM, DMSO control AUC in same experiment: 43928",46400
same,area under confluence curve,"[6]; 1000 nM, DMSO control AUC in same experiment: 23373",19700
O=C(NC[C@H](O)CN1CCc2ccccc2C1)c1ccnc(NC2CCC2)c1 + C=CC(=O)Nc1cc(Nc2nccc(-c3cn(C)c4ccccc34)n2)c(OC)cc1N(C)CCN(C)C [osimertinib],area under confluence curve,"[7]; test compound dose 300 nM, dosing schedule: sequential, osimertinib-only DTP control AUC in same experiment: 15943",14900
same,area under confluence curve,"[7]; test compound dose 300 nM, dosing schedule: upfront, osimertinib-only DTP control AUC in same experiment: 27804",25700
same,area under confluence curve,"[8]; test compound dose 300 nM, dosing schedule: sequential, osimertinib-only DTP control AUC in same experiment: 15997, DMSO control AUC in same experiment: 40085",8560
same,area under confluence curve,"[8]; test compound dose 300 nM, dosing schedule: upfront, osimertinib-only DTP control AUC in same experiment: 28057, DMSO control AUC in same experiment: 40085",8330
same,area under confluence curve,"[9]; test compound dose 300 nM, dosing schedule: sequential, osimertinib-only DTP control AUC in same experiment: 7139, DMSO control AUC in same experiment: 15413",8090
same,area under confluence curve,"[9]; test compound dose 300 nM, dosing schedule: upfront, osimertinib-only DTP control AUC in same experiment: 19044, DMSO control AUC in same experiment: 15413",16100
same,area under confluence curve,"[10]; test compound dose 300 nM, dosing schedule: sequential, osimertinib-only DTP control AUC in same experiment: 14882, DMSO control AUC in same experiment: 10921",9080
same,area under confluence curve,"[10]; test compound dose 300 nM, dosing schedule: upfront, osimertinib-only DTP control AUC in same experiment: 18913, DMSO control AUC in same experiment: 10921",6670
same,area under confluence curve,"[11]; test compound dose 300 nM, dosing schedule: sequential, osimertinib-only DTP control AUC in same experiment: 5666, DMSO control AUC in same experiment: 43928",5240
same,area under confluence curve,"[11]; test compound dose 300 nM, dosing schedule: upfront, osimertinib-only DTP control AUC in same experiment: 19044, DMSO control AUC in same experiment: 43928",24000
same,area under confluence curve,"[12]; test compound dose 300 nM, dosing schedule: sequential, osimertinib-only DTP control AUC in same experiment: 21122, DMSO control AUC in same experiment: 7080",18800
same,area under confluence curve,"[12]; test compound dose 300 nM, dosing schedule: upfront, osimertinib-only DTP control AUC in same experiment: 22894, DMSO control AUC in same experiment: 7080",6900
Cn1cnc2c(F)c(Nc3ccc(Br)cc3Cl)c(C(=O)NOCCO)cc21 [Selumetinib],area under confluence curve,[1]; 300 nM,17100
same,area under confluence curve,"[2]; 300 nM, DMSO control AUC in same experiment: 40085",37400
same,area under confluence curve,"[3]; 300 nM, DMSO control AUC in same experiment: 15413",17800
same,area under confluence curve,"[4]; 300 nM, DMSO control AUC in same experiment: 10921",11800
same,area under confluence curve,"[5]; 300 nM, DMSO control AUC in same experiment: 48895",45800
same,area under confluence curve,"[6]; 300 nM, DMSO control AUC in same experiment: 18482",15300
CCN1CCN(Cc2ccc(Nc3ncc(F)c(-c4cc(F)c5nc(C)n(C(C)C)c5c4)n3)nc2)CC1 [Abemaciclib],area under confluence curve,[1]; 100 nM,13800
same,area under confluence curve,"[2]; 100 nM, DMSO control AUC in same experiment: 27284",22900
same,area under confluence curve,"[3]; 100 nM, DMSO control AUC in same experiment: 11459",8290
same,area under confluence curve,"[4]; 100 nM, DMSO control AUC in same experiment: 10921",9680
same,area under confluence curve,"[5]; 100 nM, DMSO control AUC in same experiment: 48895",48500
same,area under confluence curve,"[6]; 100 nM, DMSO control AUC in same experiment: 13556",14000
C[C@@H](Nc1cc(F)cc(F)c1)c1cc(C(=O)N(C)C)cc2c(=O)cc(N3CCOCC3)oc12 + C=CC(=O)Nc1cc(Nc2nccc(-c3cn(C)c4ccccc34)n2)c(OC)cc1N(C)CCN(C)C [osimertinib],area under confluence curve,"[7]; test compound dose 1000 nM, dosing schedule: sequential, osimertinib-only DTP control AUC in same experiment: 15943",8220
same,area under confluence curve,"[7]; test compound dose 1000 nM, dosing schedule: upfront, osimertinib-only DTP control AUC in same experiment: 27804",13700
same,area under confluence curve,"[8]; test compound dose 1000 nM, dosing schedule: sequential, osimertinib-only DTP control AUC in same experiment: 21824, DMSO control AUC in same experiment: 29252",8080
same,area under confluence curve,"[8]; test compound dose 1000 nM, dosing schedule: upfront, osimertinib-only DTP control AUC in same experiment: 43517, DMSO control AUC in same experiment: 29252",21600
same,area under confluence curve,"[9]; test compound dose 1000 nM, dosing schedule: sequential, osimertinib-only DTP control AUC in same experiment: 6271, DMSO control AUC in same experiment: 13875",5860
same,area under confluence curve,"[9]; test compound dose 1000 nM, dosing schedule: upfront, osimertinib-only DTP control AUC in same experiment: 10360, DMSO control AUC in same experiment: 13875",5800
same,area under confluence curve,"[10]; test compound dose 1000 nM, dosing schedule: sequential, osimertinib-only DTP control AUC in same experiment: 19238, DMSO control AUC in same experiment: 16638",10300
same,area under confluence curve,"[10]; test compound dose 1000 nM, dosing schedule: upfront, osimertinib-only DTP control AUC in same experiment: 21234, DMSO control AUC in same experiment: 16638",5440
same,area under confluence curve,"[11]; test compound dose 1000 nM, dosing schedule: sequential, osimertinib-only DTP control AUC in same experiment: 8266, DMSO control AUC in same experiment: 27404",3540
same,area under confluence curve,"[11]; test compound dose 1000 nM, dosing schedule: upfront, osimertinib-only DTP control AUC in same experiment: 13929, DMSO control AUC in same experiment: 27404",3910
same,area under confluence curve,"[12]; test compound dose 1000 nM, dosing schedule: sequential, osimertinib-only DTP control AUC in same experiment: 21014, DMSO control AUC in same experiment: 18482",12100
same,area under confluence curve,"[12]; test compound dose 1000 nM, dosing schedule: upfront, osimertinib-only DTP control AUC in same experiment: 27084, DMSO control AUC in same experiment: 18482",10200
